Our source for the activity values is PubChem BioAssay AID1259318 (Sanford-Burnham Center for Chemical Genomics, 2017).

Out of some 370,000 compounds screened, about 3,000 (0.81%) were called active. This is one part of a sample in which actives are shown more often than they occur. A number with no mark means an inactive call.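 The calls were made as follows: active = activity above about 14% (limit read from the data; passing the limit was not always enough); inactive = the rest.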

Nuclear receptor subfamily 1 group D member 1 (Homo sapiens), sequence (P20393 whole entry, looked up): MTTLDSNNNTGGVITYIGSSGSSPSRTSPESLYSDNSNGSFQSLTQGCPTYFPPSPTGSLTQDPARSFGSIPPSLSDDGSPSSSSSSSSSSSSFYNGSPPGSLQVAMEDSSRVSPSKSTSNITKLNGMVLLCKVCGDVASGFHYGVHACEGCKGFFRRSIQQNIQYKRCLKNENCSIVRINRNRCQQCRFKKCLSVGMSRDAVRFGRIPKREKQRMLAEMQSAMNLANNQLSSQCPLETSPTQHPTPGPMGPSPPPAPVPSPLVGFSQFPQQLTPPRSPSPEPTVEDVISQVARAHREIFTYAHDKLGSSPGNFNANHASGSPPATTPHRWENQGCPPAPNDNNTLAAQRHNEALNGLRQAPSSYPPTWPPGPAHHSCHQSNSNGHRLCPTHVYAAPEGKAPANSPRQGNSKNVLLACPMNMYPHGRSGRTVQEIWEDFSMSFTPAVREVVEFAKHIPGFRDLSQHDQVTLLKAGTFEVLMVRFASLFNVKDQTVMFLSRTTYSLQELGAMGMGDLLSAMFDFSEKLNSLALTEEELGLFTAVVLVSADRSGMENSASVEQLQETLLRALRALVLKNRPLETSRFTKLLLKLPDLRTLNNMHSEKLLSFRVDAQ

The experiment has as its target Nuclear receptor subfamily 1 group D member 1 (Homo sapiens) (UniProt P20393). The experiment is described as follows: Rev-erbα–DNA interaction modulation – biochemical, FITC-DNA, fluorescence polarization, uHTS, primary screen (AID 1259318).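 Also: 0% = DMSO wells with 35 nM protein and 100% = DMSO wells with 750 nM protein.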 To be noted: Rev-erbα–FITC-DNA binding, 90 min, at 10 µM, active compounds read high. On the technique in general: Fluorescence polarisation rises when a labelled molecule tumbles more slowly, as on binding a larger partner.
For the compound `CC(=O)c1ccc(N2CCN(S(=O)(=O)c3ccc4c(c3)CC(=O)N4C)CC2)cc1`, the activity was 1.85%. On to `Cc1cccc([C@@H]2[C@@H]3C(=O)N(C)C(=O)[C@@H]3[C@@H]3C(=O)Nc4ccccc4C(=O)N23)c1`, for which the activity was 1.77%.

With `COCCCNc1nc2ccccc2nc1NS(=O)(=O)c1ccc(F)cc1`, the activity was -2.18%. With `CC(=O)c1ccc(S(=O)(=O)N2CCN(c3nc4c(C)c(C)ccc4cc3C#N)CC2)cc1`, the activity is 223% (active).

As for `CON(C)S(=O)(=O)c1ccc2c(c1)NC(=O)C1CCCN21` (stereo not drawn), the activity is -3.22%. On to `Cc1ccc(S(=O)(=O)c2c[nH]c3ccc(Cl)cc3c2=O)cc1`, for which the activity was 136% (active). Then `CC(=O)c1c(N)n(C)c(=O)n(C)c1=O`, with 5.4%; and `COC(=O)c1cnc(Nc2cc(C)ccc2OC)c2ccccc12`, with -1.59%. As to `CCCc1cc(=S)n2c([nH]c3ccccc32)c1C#N`, the activity was -0.23%.

For `CCOC(=O)c1c(NC(C)=O)sc2c(O)c(Br)ccc12`, the activity was -1.09%. As for `C=CCN(N=Nc1cccc([N+](=O)[O-])c1)c1cccc([N+](=O)[O-])c1`, the figure is 9.23%; as for `O=C(CCn1c(SCC(=O)c2ccccc2)nc2ccccc2c1=O)NCc1ccc(F)cc1`, 26.1% (active); as for `Nc1nc2c(ncn2[C@@H]2O[C@H](C(=O)N[C@H](Cc3ccccc3)C(=O)NCC3CCCCC3)[C@@H](O)[C@H]2O)c(=O)[nH]1`, 2.3%. In the case of `C=CCNC(=O)CC12CC3CC(C1)CC(CC(=O)NCC=C)(C3)C2`, the activity is 27.5% (active). Consider `CCCC1O[C@@H]2CC3C4CCC5=CC(=O)C=CC5(C)C4[C@@H](O)CC3(C)[C@]2(C(=O)CO)O1` (stereo partly drawn), for which the activity is 3.39%. Then `N#Cc1ccc(-c2ccc(Cl)cc2)nc1Oc1ccc(F)cc1`, with 6.3%; and `C[C@@H](CN1C2=NC[C@@H](Cc3ccccc3)N2C[C@H]1Cc1ccc(O)cc1)NC(=O)CCC1CCCCC1`, with -3.34%. As for `Cc1ccc(C2=Nc3c(ccc4ccccc34)C(c3ccncc3)=NN2)cc1`, the figure is 3.5%; as for `CCC1(C)NC(=O)N(CC(=O)N2CCN(c3cccc(Cl)c3)CC2)C1=O` (stereo not drawn), -2.92%; as for `COc1cccc(-n2c(SCC(=O)c3c[nH]c4ccccc34)nc3ccccc3c2=O)c1`, 69.3% (active). As for `CCOC(=O)c1cc(-c2nnc(-c3cc(OC)c(OC)c(OC)c3)o2)c(C)nc1C`, the figure is 9.45%; as for `COCCN1CCn2c(nc3cc(NS(C)(=O)=O)ccc32)C1`, -3.86%; as for `CC1OC(O[C@H]2/C=C/C=C/C=C/C=C/C=C/C=C/C=C/[C@H](C)[C@@H](O)[C@@H](C)[C@H](C)OC(=O)CC(O)CC(O)CCC(O)C(O)CC(O)CC3(O)C[C@H](O)C(C(=O)O)C(C2)O3)C(O)[C@H](N)C1O` (stereo partly drawn), 1.39%.

`CC1=CC[C@H](C(C)(C)O)CC1`: the activity was 1.53%. Then `C=CCOC/C=C/C#CCN(CC=C)Cc1ccc(OC)cc1OC`, with 6.98%.

Regarding `CCc1ccc(-c2cc3c(=O)n(CC(=O)NCCCN4CCN(Cc5ccccc5)CC4)nc(C)n3n2)cc1`, the activity is 2.85%. As for `O=C(N[C@H]1CC[C@H](CC(=O)N2CCCCC2)O[C@@H]1CO)c1cccc(F)c1`, the activity is 3.8%. Then `CCc1ccc2c(c1)cc(CN(C(=S)Nc1ccccc1Cl)C1CC1)c1nnnn12`, with 18.7% (active). Then `O=C(CC12CC3CC(CC(C3)C1)C2)NCc1ccco1`, with -3.49%; and `Cc1csc(SCC(=O)Nc2sccc2C#N)n1`, with -1.85%. Then `CCOc1cc(-c2conc2N)cc(OCC)c1OCC`, with -2.64%. On to `CC(C)CCn1c(CN(C)Cc2ccccc2)nc2c1c(=O)n(C)c(=O)n2C`, for which the activity is 3.74%. Then `COc1ccc(OCC(=O)Nc2cc(C)c(Cl)cc2OC)c([N+](=O)[O-])c1`, with 1.26%; and `Cc1ccc(-n2nc3cc(C)c(NC(=O)c4cccnc4)cc3n2)cc1`, with 36.7% (active); and `CCOc1ccc(C)cc1S(=O)(=O)NC1CCCCCC1`, with 4.62%. As for `O=C(COC(=O)c1cccc(Cl)c1)Nc1ccc2[nH]c(=O)[nH]c2c1`, the figure is -0.59%; as for `CCc1cc(=O)oc2c(C)c(OCC(=O)N3CC[C@@]4(O)CCCC[C@H]4C3)ccc12`, 2.4%. As for `COc1ccc(-n2nc(C(=O)NCC(=O)Nc3cccc(C)n3)c3ccccc3c2=O)cc1`, the figure is 29.5% (active). On to `FC(F)(F)c1cccc(Cn2ccc3ccc(-c4ccc5ccn(Cc6ccccc6)c5c4)cc32)c1`, for which the activity is -9.95%. `CC[C@H](NC(=O)[C@H](Cc1ccccc1)NC(=O)[C@H]1O[C@@H](n2cnc3c(=O)[nH]c(N)nc32)[C@H](O)[C@@H]1O)c1ccccc1`: the activity is 1.57%. As for `Fc1ccc(CNc2nc3ccccc3n3nnnc23)cc1`, the figure is 40.6% (active). Then `Oc1c(Br)cc(/C=N/NC(=S)NCC2CCCO2)cc1Br` (stereo not drawn), with -2.6%; and `CC(C)(C)NC(=O)C(c1cccnc1)N(C(=O)c1cnco1)c1ccc(C(C)(C)C)cc1` (stereo not drawn), with 0.3%; and `CC1(C)C(C=C(Cl)Cl)C1C(=O)N(Cc1ccc(Cl)cc1)C1CCS(=O)(=O)C1` (stereo not drawn), with 2.8%. As for `COCCCNC(=O)CNC(=O)c1nn(-c2ccc(OC)cc2)c(=O)c2ccccc12`, the figure is -5.1%; as for `CCc1ccccc1NC(=O)c1cc(-c2ccc3c(c2)OCO3)on1`, 21.2% (active).

On to `CCOc1ccc(NC(=O)CSc2nncn2C)cc1`, for which the activity was 3.05%.

Regarding `CC(C)Cn1c(CN(Cc2ccccc2)Cc2ccccc2)nc2c1c(=O)n(C)c(=O)n2C`, the activity is 42.6% (active).

For `C[C@@H]1CN([C@@H](C)CO)S(=O)(=O)c2ccc(C#Cc3cccc(F)c3)cc2O[C@H]1CN(C)S(=O)(=O)c1cn(C)cn1`, the activity is 4.67%. As for `Cc1[nH]c2ccccc2c1CC(=O)Nc1ccc(Nc2cccnc2)c(-c2cccc(Cl)c2)c1`, the figure is 3.32%; as for `CC1=C(/C=C/C(C)=C/C=C/C(C)=C/C=C/C=C(C)/C=C/C=C(C)/C=C/C2=C(C)CCCC2(C)C)C(C)(C)CCC1`, -1.26%. As for `O=C1Cc2ccccc2Sc2ccc(Cl)cc21`, the figure is 15.6% (active); as for `CCN(CC)C(=O)CC[C@@H]1CC[C@]2(CCCN(S(=O)(=O)C3CCCCC3)C2)O1`, -2.68%. `CCOc1ccc2cc(C#N)c(SCC(=O)OC)nc2c1`: the activity was 116% (active). As to `COC(=O)Nc1nc2ccc(C(=O)C3CC3)cc2[nH]1`, the activity was -10.6%. Regarding `O=C(CSc1ccccn1)N1CCN(S(=O)(=O)c2ccc(Cl)cc2)CC1`, the activity was -4.04%.

As to `COc1ccc(CNC(=O)c2cc(=O)c3c(C)cc(C)cc3o2)cc1`, the activity is -1.71%. Take `COc1ccc(-c2nn(C)c(=O)c3ccccc23)cc1CNC(=O)C1CCCCC1`: the activity is -3.48%.
